Screens (PubChem)
Sampled rows, rich in hits. Any-hit rate of the full collection: about 10%.
Sfp inh = blocks B. subtilis Sfp PPTase activity. Biochemical Sfp PPTase activity, qHTS. Potency, µM, inactives show largest response in the series, negative = inhibition, most hits filed as inhibitors. Q9F4F7. AID 1490. hit rate 3.5% among 310,000;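 note: the enzyme is Sfp with the accession as filed and its product quenches rhodamine fluorescence; potency is the fitted concentration of half-maximal effect; 0% = enzyme reaction without inhibitor and -100% = no enzyme wells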
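Buffer: 50 mM Hepes-Na pH 7.6, 10 mM MgCl2, 0.01% Nonidet P-40, 0.01% BSA. Enzyme 15 nM, pre-exposed to compound 15 min; substrates then added and fluorescence change tracked over 30 min.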
PLK1 PBD block = blocks phosphopeptide binding to human PLK1 polo-box domain; P53350; Plk1 PBD binding of FITC phosphopeptide, fluorescence polarization; Potency, µM, without a hit: max response, negative = inhibition, usual class: inhibitors; hit rate 2.8% among 360,000; note: potency is the fitted concentration of half-maximal effect; series mostly up to about 57 µM; nearly all actives have a fitted effect of over 65% in size
CCT modulator = modulators of cytosolic chaperonin (CCT/TRiC) activity; activity change, % (concentration not given with the values), hits read low; purified chaperonin ATPase assay, HTRF ADP detection, 30 min; hit rate 0.3% among 360,000; in the data active = activity change below about -30%
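Nucleotide hydrolysis assay: TRiC at 20–40 nM final (set by batch activity) with 10 uM ATP, 30 min at 37 °C, in presence of 76 uM compound. Detection by competitive ADP HTRF, 30 min ambient.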
Mm-Cpn inhibitor = inhibitors of Methanococcus maripaludis chaperonin TRiC (MmCpn). purified Mm-Cpn ATPase, ADP Transcreener TR-FRET. Potency, µM (highest dose often 76.9 µM), inactives show at the top dose activity, negative = inhibition, usual class: inhibitors. hit rate 0.031% among 330,000. AID 504842; note: potency is the fitted concentration of half-maximal effect; nearly all actives have a fitted effect of over 80% in size
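25 nM Mm-CPN + cpd, 10 min 37°C; + 10 uM ATP, 30 min 37°C; buffer 30 mM Tris pH 7.4, 100 mM KCl, 5 mM MgCl2, 1 mM DTT; Transcreener ADP HTRF detection 30 min RT.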
VDR inh = inhibitors of human vitamin D receptor; VDR-SRC2-3 peptide fluorescence polarization, 2 h; Potency, µM, inactives show max response, negative = inhibition, usual class: inhibitors; P11473; hit rate 0.93% among 400,000; note: potency is the fitted concentration of half-maximal effect
Target sequence (P11473 whole entry, looked up): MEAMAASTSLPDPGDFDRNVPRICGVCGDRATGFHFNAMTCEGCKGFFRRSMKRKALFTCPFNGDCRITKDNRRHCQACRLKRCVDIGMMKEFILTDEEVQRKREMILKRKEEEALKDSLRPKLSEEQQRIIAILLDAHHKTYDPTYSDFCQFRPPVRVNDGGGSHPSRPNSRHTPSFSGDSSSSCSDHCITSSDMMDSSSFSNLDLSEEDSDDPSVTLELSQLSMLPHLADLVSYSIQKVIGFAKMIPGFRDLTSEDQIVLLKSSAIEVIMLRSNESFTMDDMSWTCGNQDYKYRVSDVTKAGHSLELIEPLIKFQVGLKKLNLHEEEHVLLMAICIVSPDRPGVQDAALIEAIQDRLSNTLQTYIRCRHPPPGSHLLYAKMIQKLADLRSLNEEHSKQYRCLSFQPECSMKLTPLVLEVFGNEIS
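Signal is fluorescence polarization, reporting how far test compounds block the interaction of VDR with the SRC2-3 coregulator peptide after a 2 h room-temperature incubation.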
G9a block = G9a (human) methyltransferase inhibition; Q96KQ7; G9a H3K9 monomethylation, AlphaScreen, 2 h; Potency, µM (top dose mostly 102 µM), for inactives: at the top dose activity, negative = inhibition, actives largely listed as inhibitors; hit rate 8.8% among 350,000; AID 504332; note: potency is the fitted concentration of half-maximal effect; nearly all actives have a fitted effect of over 75% in size
Target sequence (Q96KQ7 913-1193 limits assumed): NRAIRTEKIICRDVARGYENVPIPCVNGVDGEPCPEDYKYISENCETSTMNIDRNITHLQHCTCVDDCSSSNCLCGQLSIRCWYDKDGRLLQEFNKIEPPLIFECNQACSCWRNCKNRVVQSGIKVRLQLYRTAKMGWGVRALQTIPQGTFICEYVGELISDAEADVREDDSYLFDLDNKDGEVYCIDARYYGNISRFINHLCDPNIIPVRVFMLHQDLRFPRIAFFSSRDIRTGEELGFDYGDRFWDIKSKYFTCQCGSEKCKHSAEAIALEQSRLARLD
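Step 1: enzyme (final 20 nM) with compound, 15 min RT. Step 2: substrate peptide 500 nM and SAM 20 uM, 2 h RT. Step 3: anti-H3K9me1 antibody and AlphaScreen beads, 10 min, then plate read.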
Starred values were filed as active, the others as inactive; ? = inconclusive; . = no result shown; ! = not active in a repeat; [ ] = remark or other dose. Unless noted, calls come from the whole dose curve; as a rule, active = well fitted curve in the direction sought with a large enough effect; inconclusive = small, poorly fitted or top-dose-only effect, or another doubt; inactive = no such curve, though single readings can be large; an effect the other way counts as inactive or inconclusive. Unless noted, % is set by controls: 0 for no effect and ±100 for the full control effect.

SMILES	Sfp inh	PLK1 PBD block	CCT modulator	Mm-Cpn inhibitor	VDR inh	G9a block
O=C(Nc1ccc(NC(=O)C2CC2)nc1)c1ccccn1	-27%	-14%	1	1%	?	32µM*
C=CCNC(=S)NCc1cccnc1	79µM*	-6%	2	1%	-5%	0%[59 µM]
Nc1ccc2cc3[nH]c4cc(N)ccc4c3nc2c1	.	2.4µM*	3	.	33%	.
CC(C(=O)Nc1ccccc1F)N1C(=O)c2ccccc2C1=O (configuration not stated)	6%	-18%	0	1%	9%	-21%
CCOC(=O)Cc1csc(NC(=O)CSc2nc(C)cc(C)n2)n1	.	-3%	3	-7%	2%	.
Cc1ccc(NC(=O)/C=C\C(=O)N(c2ccc(C(C)C)cc2)C(C(=O)NCc2ccco2)c2ccc(F)cc2)cc1 (configuration not stated)	.	.	.	.	8%	-39%[59 µM]
CC1CCN(S(=O)(=O)c2ccc(C(=O)Nc3nc4ccc(F)cc4s3)cc2)CC1	.	.	.	.	12%	0%[59 µM]
O=C(CN1CCCCCCC1)N/N=C/c1ccccc1F	-7%	-5%	-1	3%	5%	13µM*
Cc1ccc(NS(=O)(=O)c2cccs2)nc1	9%	-15%	0	-2%	5%	99%
Cc1ccc(/C=N/n2c(C3CCCCC3)n[nH]c2=S)cc1	50µM*	?	0	0%	-14%	10µM*
Cc1ccccc1CCNC(=O)c1cc2cc(S(=O)(=O)N3CCCCC3)ccc2n1C	.	.	.	.	6%	-7%[59 µM]
Cc1ncc(CN2CCCC(C(=O)Nc3ccc(-c4cscn4)cc3)C2)cn1 (configuration not stated)	6%	10%	-7	-2%	-6%	.
CSc1ccc(CCNC(=O)c2cc3cc(S(=O)(=O)N4CCCCC4)ccc3n2C)cc1	.	.	.	.	3%	6%[59 µM]
CCOC(=O)CN1C(=O)S/C(=C/c2cccc([N+](=O)[O-])c2O)C1=O	8%	-29%	-1	0%	7%	35µM*
COc1ccc(S(=O)(=O)N2CCC(c3cc(-c4cccc5ccccc45)n[nH]3)CC2)cc1	6%	-3%	2	-17%	6%	.
COc1cc(NS(=O)(=O)c2ccc(N/C=C(\C=O)c3nc4ccccc4o3)cc2)nc(OC)n1	9%	-21%	0	-2%	-1%	35µM*
O=C(Nc1ccc(Cl)c(C(=O)N2CCOCC2)c1)c1ccccc1	27%	-8%	-3	-4%	-29%	45µM*
COc1cc(/C=N/Nc2ccccc2)ccc1OC(=O)c1cccs1	-8%	4%	0	1%	-10%	28µM*
CCN(Cc1ccccc1)c1ccc(N=Nc2nn(C)c(C)c2[N+](=O)[O-])cc1	-6%	0%	2	-4%	-10%	10µM*
O=C(Nc1csc([N+](=O)[O-])c1)Nc1ccccc1Cl	2%	-4%	-5	0%	18%	12%
CCOc1ccc(NC(=O)c2oc(=O)c3ccccc3c2-c2ccc(C)cc2)cc1	.	.	.	.	4%	-9%[59 µM]
CC1CCCCN1CCn1c(=S)[nH]c2ncccc2c1=O (configuration not stated)	-21%	-4%	3	-1%	-12%	?
COc1cccc(N2CCN(Cc3ccco3)CC2)c1	-28%	5%	-13	-2%	-17%	.
CC1=C(C(=O)Nc2ccc(F)cc2)C(c2ccc(C)o2)C2=C(CC(C)(C)CC2=O)N1 (configuration not stated)	-8%	-11%	-1	1%	-11%	50µM*
COc1cc(Cl)cc(C(c2c(C(=O)O)[nH]c3ccccc23)c2c(C(=O)O)[nH]c3ccccc23)c1O	2%	24µM*	-3	-5%	?	?
SMILES	Sfp inh	PLK1 PBD block	CCT modulator	Mm-Cpn inhibitor	VDR inh	G9a block
S=c1[nH]nc(-c2cccnc2)n1C1CCCCC1	-19%	-4%	-1	1%	0%	20µM*
COc1cccc(CN2CCN(Cc3ccco3)CC2)c1	45µM*	2%	-1	0%	23%	10µM*
Cc1cccnc1NC(=O)Nc1cccc2ccccc12	4%	-5%	-5	-3%	-11%	7.1µM*
Cc1cc(N2O[C@]34C=C[C@]25C[C@@H](O)CC[C@]5(C)C3CC[C@]2(C)[C@@H]([C@H](C)/C=C/[C@H](C)C(C)C)CC[C@H]24)no1 (some centres not stated)	.	24µM*	0	3%	?	.
CCCn1c(=O)c2sccc2n2c(CCCC(=O)Nc3ccccc3OCC)nnc12	.	.	.	.	20%	-3%[59 µM]
CCN1CCN(C(=O)c2cc3c(=O)n(C)c4ccccc4c3n2C)CC1	4%	-14%	-1	-1%	-16%	?
CCN(CC)CCn1c(-c2ccccc2)nc2c(N3CCOCC3)nc(C)nc21	22%	.	.	.	.	.
CN(Cc1nccn1C)C(=O)CC1C(=O)NCCN1Cc1ccccc1C(F)(F)F (configuration not stated)	0%	-3%	0	3%	4%	50µM*
Cc1ccc(N2CCN(C(=O)c3c(C)oc4nc(C)nc(N5CCCC5)c34)CC2)c(C)c1	.	.	.	.	6%	-28%[59 µM]
CCOC(=O)c1sc(=S)n(C)c1NC(=O)c1cccc(Br)c1	18µM*	11µM*	0	-2%	?	10µM*
O=C(CNCc1ccco1)Nc1ccccc1-n1cccc1	-5%	1%	-5	-2%	-12%	13µM*
CCN1/C(=C2\C(=O)N(C)C(=S)N2C)C=Cc2cc(C)ccc21	45µM*	-6%	2	-2%	4%	10µM*
CCOc1ccc(-c2cnc(NCc3ccc(OC)cc3OC)n2C)cc1	.	.	.	.	-12%	16µM*
Cc1c(Cl)cccc1NC(=O)c1ccc2c(c1)nnn2C1CCCC1	.	.	.	.	2%	0%[59 µM]
Cc1c(Cl)cccc1NC(=O)Cn1c(=O)n(Cc2nc(-c3ccccc3)no2)c(=O)c2cc3c(cc21)OCO3	.	.	.	.	19%	-9%[59 µM]
c1ccc(COc2ccc(OCCCCN3CCCC3)cc2)cc1	?	-11%	-2	-2%	-6%	22µM*
CCCn1nc(NC(=O)c2ccco2)c2cc3cc(C)ccc3nc21	?	-3%	0	-6%	-8%	22µM*
Cc1cc(C(=O)CSc2nnc(N)s2)c(C)n1C1CC1	.	0%	0	-2%	11%	50µM*
Nc1nc(=S)c2ncn(C3CCCC3)c2[nH]1	13µM*	-11%	1	-2%	-20%	19%[0.501 µM]
O=C(COC(=O)c1ccc(Br)o1)Nc1ccc(N2CCOCC2)cc1	.	7%	1	0%	11%	22µM*
Nc1nnnn1CC(=O)N/N=C/c1cccs1	8%	-11%	-2	2%	-17%	-6%
COc1cccc(C(=O)N(Cc2cccnc2)c2nc3c(OC)ccc(C)c3s2)c1OC	.	.	.	.	15%	?
CCOC(=O)C1CN(c2cc3c(cc2F)c(=O)c(C(=O)O)cn3CC)OC1C(=O)OCC (configuration not stated)	8%	-1%	-1	-10%	2%	40µM*
COc1ccc(NCc2nc3ccccc3n2CCOc2ccccc2)cc1	-8%	-14%	-1	-2%	-23%	32µM*
Cc1cccc(NC(=O)c2sc3nc(N4CCOCC4)c4c(c3c2N)CC(C)(C)OC4)c1	.	.	.	.	4%	-41%[59 µM]
